Read-out in test [1]: Transforming growth factor beta 1 (TGFb1), TGFB1 (gene 7040)
In words: BSK_KF3CT_TGFb1: BioMAP Diversity Plus: KF3CT Assay for Transforming growth factor beta 1 (TGFb1) Biomarker Activity (AID 2283072). The following applies: primary human keratinocytes with fibroblasts; actives raise or lower the signal. In a few lines:
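TGF-b1 ELISA on a 24 h dosed co-culture of human keratinocytes and foreskin fibroblasts; cytotoxicity tracked in parallel cultures by SRB staining.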

Read-out in test [2]: Matrix Metallopeptidase 9 (MMP9), MMP9 (gene 4318)
In words: BSK_KF3CT_MMP9: BioMAP Diversity Plus: KF3CT Assay for Matrix Metallopeptidase 9 (MMP9) Biomarker Activity (AID 2283074).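 On AC50: MMP9 protein level quantified by ELISA in the co-culture.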 The settings on record: primary human keratinocytes with fibroblasts; actives raise or lower the signal. In a few lines: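 Values come from bidirectional fitting relative to DMSO of MMP-9 levels, which were measured by ELISA. Measurements were taken 24 h after chemical dosing of a keratinocyte and foreskin fibroblast co-culture.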

Read-out in test [3]: urokinase plasminogen activator (uPA), PLAU (gene 5328)
Put plainly: BSK_KF3CT_uPA: BioMAP Diversity Plus: KF3CT Assay for urokinase plasminogen activator (uPA) Biomarker Activity (AID 2283075). The settings on record: primary human keratinocytes with fibroblasts; actives raise or lower the signal. In a few lines:
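Values derive from bidirectional fitting against DMSO controls. Keratinocyte/foreskin fibroblast co-cultures received chemical; 24 h later uPA was detected by ELISA, with SRB total-protein staining in parallel wells for overt cytotoxicity.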

Read-out in test [4]: CD40, CD40 (gene 958)
In words: BSK_LPS_CD40: BioMAP Diversity Plus: LPS Assay for CD40 Biomarker Activity (AID 2283076). The following applies: primary human HUVEC with PBMC; actives raise or lower the signal. In a few lines:
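In the LPS system of human endothelial cells with peripheral blood mononuclear cells, CD40 levels were read by ELISA 24 h post-treatment. Signal changes in either direction were fitted against the DMSO baseline, with parallel SRB protein staining.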

Read-out in test [5]: E-selectin (Homo sapiens) (UniProt P16581)
Put plainly: BSK_LPS_Eselectin: BioMAP Diversity Plus: LPS Assay for Eselectin Biomarker Activity (AID 2283077). The settings on record: primary human HUVEC with PBMC; actives raise or lower the signal. In a few lines: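 E-selectin ELISA on LPS-stimulated endothelial cell/PBMC co-cultures, read 24 h post-treatment; gains and losses fitted against DMSO. Parallel SRB staining (0.1% SRB after 10% TCA fixation, 560 nm) flags overt cytotoxicity.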

Read-out in test [6]: Interleukin-8 (IL8), CXCL8 (gene 3576)
Put plainly: BSK_LPS_IL8: BioMAP Diversity Plus: LPS Assay for Interleukin-8 (IL8) Biomarker Activity (AID 2283078). The following applies: primary human HUVEC with PBMC; actives raise or lower the signal. In a few lines:
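ELISA read-out of IL-8 after 24 h chemical treatment of LPS-activated endothelial/PBMC human primary co-cultures. Changes either up or down relative to DMSO; overt cytotoxicity checked by sulforhodamine B staining in parallel wells.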

Test [7] in a line: BSK_LPS_SRB: Viability Assessment in the BioMAP Diversity Plus: LPS Assay (AID 2283079).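 Further: total protein by sulforhodamine B absorbance as a cytotoxicity measure; measured one day after compound addition; fitted in both directions against DMSO so loss or gain of signal counts.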 The following applies: primary human HUVEC with PBMC. In a few lines: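 SRB viability endpoint: cells fixed with 10% TCA, stained with 0.1% SRB, read at 560 nm, 24 h post-dose. HUVEC/PBMC co-culture; signal change in either direction scored relative to DMSO.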
Read-out in test [8]: Interleukin-1 alpha (IL1a), IL1A (gene 3552)
In words: BSK_LPS_IL1a: BioMAP Diversity Plus: LPS Assay for Interleukin-1 alpha (IL1a) Biomarker Activity (AID 2283080). The following applies: primary human HUVEC with PBMC; actives raise or lower the signal. In a few lines:
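Readout is IL-1a level by ELISA, 24 h post-dose, fitted as gain or loss relative to DMSO. System: LPS-activated human primary co-culture of vascular endothelium and peripheral blood mononuclear cells, with parallel SRB total-protein cytotoxicity.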

Read-out in test [9]: Monocyte Chemoattractant Protein-1 (MCP1), CCL2 (gene 6347)
In words: BSK_LPS_MCP1: BioMAP Diversity Plus: LPS Assay for Monocyte Chemoattractant Protein-1 (MCP1) Biomarker Activity (AID 2283081).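 On AC50: secreted MCP-1 protein quantified by ELISA in culture supernatant.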 The settings on record: primary human HUVEC with PBMC; actives raise or lower the signal. In a few lines: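 Secreted MCP-1 read by ELISA at 24 h post-dosing in an LPS-activated co-culture of endothelial cells with peripheral blood mononuclear cells. Fits run in both directions, DMSO as baseline; parallel SRB staining tracks overt cytotoxicity.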

The nature of test [10]: BSK_LPS_PGE2: BioMAP Diversity Plus: LPS Assay for Prostaglandin E2 (PGE2) Biomarker Activity (AID 2283082).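 On AC50: secreted prostaglandin E2 measured by ELISA in LPS-stimulated co-culture.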 The following applies: primary human HUVEC with PBMC; actives raise or lower the signal. In a few lines:
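Primary human endothelial cells and blood mononuclear cells, co-cultured with LPS, receive test chemical; PGE2 ELISA follows at 24 h, with SRB-stained parallel cultures flagging cytotoxicity.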

Read-out in test [11]: Macrophage colony-stimulating factor (MCSF), CSF1 (gene 1435)
In words: BSK_LPS_MCSF: BioMAP Diversity Plus: LPS Assay for Macrophage colony-stimulating factor (MCSF) Biomarker Activity (AID 2283083). The settings on record: primary human HUVEC with PBMC; actives raise or lower the signal. In a few lines:
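Bidirectional fitting against DMSO was applied to M-CSF levels read by ELISA at 24 h post-dose. The system pairs human umbilical vein endothelium with peripheral blood mononuclear cells; parallel SRB staining tracked cytotoxicity.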

Read-out in test [12]: Tissue Factor, F3 (gene 2152)
In words: BSK_LPS_TissueFactor: BioMAP Diversity Plus: LPS Assay for Tissue Factor Biomarker Activity (AID 2283084). The following applies: primary human HUVEC with PBMC; actives raise or lower the signal. In a few lines: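 Compound was added to an endothelial cell/PBMC co-culture, and after 24 h tissue factor (CD142) was read by ELISA. Gain or loss of signal was fitted against a DMSO baseline, and parallel SRB staining (560 nm) tracked overt cytotoxicity.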

Read-out in test [13]: Tumor necrosis factor (Homo sapiens) (UniProt P01375)
Put plainly: BSK_LPS_TNFa: BioMAP Diversity Plus: LPS Assay for Tumour Necrosis Factor alpha (TNFa) Biomarker Activity (AID 2283085). The settings on record: primary human HUVEC with PBMC; actives raise or lower the signal. In a few lines:
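ELISA-based TNFa endpoint in a human endothelial–PBMC co-culture sampled 24 h post-exposure. Curves were fitted in both directions using DMSO as baseline of activity.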

Read-out in test [14]: Vascular cell adhesion molecule 1 (VCAM1), VCAM1 (gene 7412)
Put plainly: BSK_LPS_VCAM1: BioMAP Diversity Plus: LPS Assay for Vascular cell adhesion molecule 1 (VCAM1) Biomarker Activity (AID 2283086). The following applies: primary human HUVEC with PBMC; actives raise or lower the signal. In a few lines: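 Measured by ELISA: VCAM-1 in LPS-activated HUVEC/PBMC co-cultures 24 h after treatment. Values reflect bidirectional fitting with DMSO as baseline.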

Read-out in test [15]: CD40, CD40 (gene 958)
In words: BSK_SAg_CD40: BioMAP Diversity Plus: SAg Assay for CD40 Biomarker Activity (AID 2283088). The following applies: primary human HUVEC with PBMC; actives raise or lower the signal. In a few lines: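 CD40 is measured by fluorescence ELISA in an endothelial/PBMC primary human co-culture at 24 h post-dose. Fitting is bidirectional, DMSO baseline. Parallel SRB staining (560 nm) flags cytotoxicity.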

Read-out in test [16]: Monocyte Chemoattractant Protein-1 (MCP1), CCL2 (gene 6347)
Put plainly: BSK_SAg_MCP1: BioMAP Diversity Plus: SAg Assay for Monocyte Chemoattractant Protein-1 (MCP1) Biomarker Activity (AID 2283090). The following applies: primary human HUVEC with PBMC; actives raise or lower the signal. In a few lines:
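Values derive from bidirectional fitting of ELISA-measured MCP1 against DMSO controls. Readings were taken 24 h after dosing human vascular endothelial cells co-cultured with peripheral blood mononuclear cells under superantigen stimulation.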

Read-out in test [17]: E-selectin (Homo sapiens) (UniProt P16581)
Put plainly: BSK_SAg_Eselectin: BioMAP Diversity Plus: SAg Assay for Eselectin Biomarker Activity (AID 2283091). The following applies: primary human HUVEC with PBMC; actives raise or lower the signal. In a few lines: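 Cell-surface E-selectin is read by ELISA at 24 h in the SAg co-culture of HUVEC and PBMC. Curves are fitted in both directions relative to DMSO. Parallel SRB total-protein staining tracks overt toxicity.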

Read-out in a further test: CD38, CD38 (gene 952)
Put plainly: BSK_SAg_CD38: BioMAP Diversity Plus: SAg Assay for CD38 Biomarker Activity (AID 2283087). The following applies: primary human HUVEC with PBMC; actives raise or lower the signal. In a few lines: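 Measures CD38 on a human endothelial/PBMC co-culture driven by SEB and TSST-1, 24 h after compound exposure, using ELISA with fluorescence detection; DMSO defines baseline for bidirectional curve fitting.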

The structures appear in SMILES notation. Active and inactive are the calls of the source. How the source made its calls: active means hit-call score of the fitted dose curve at least 0.9, where 1 is the maximum; inactive means score below 0.9.

Sequence of Tumor necrosis factor (Homo sapiens) (P01375 whole entry, looked up): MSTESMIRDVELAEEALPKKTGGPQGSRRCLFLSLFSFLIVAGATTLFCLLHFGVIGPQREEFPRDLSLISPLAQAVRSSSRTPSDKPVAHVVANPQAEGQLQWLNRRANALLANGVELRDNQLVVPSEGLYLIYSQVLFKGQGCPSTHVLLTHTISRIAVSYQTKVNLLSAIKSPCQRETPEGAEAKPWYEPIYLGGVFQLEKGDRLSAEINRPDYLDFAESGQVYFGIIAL
Sequence of E-selectin (Homo sapiens) (P16581 whole entry, looked up): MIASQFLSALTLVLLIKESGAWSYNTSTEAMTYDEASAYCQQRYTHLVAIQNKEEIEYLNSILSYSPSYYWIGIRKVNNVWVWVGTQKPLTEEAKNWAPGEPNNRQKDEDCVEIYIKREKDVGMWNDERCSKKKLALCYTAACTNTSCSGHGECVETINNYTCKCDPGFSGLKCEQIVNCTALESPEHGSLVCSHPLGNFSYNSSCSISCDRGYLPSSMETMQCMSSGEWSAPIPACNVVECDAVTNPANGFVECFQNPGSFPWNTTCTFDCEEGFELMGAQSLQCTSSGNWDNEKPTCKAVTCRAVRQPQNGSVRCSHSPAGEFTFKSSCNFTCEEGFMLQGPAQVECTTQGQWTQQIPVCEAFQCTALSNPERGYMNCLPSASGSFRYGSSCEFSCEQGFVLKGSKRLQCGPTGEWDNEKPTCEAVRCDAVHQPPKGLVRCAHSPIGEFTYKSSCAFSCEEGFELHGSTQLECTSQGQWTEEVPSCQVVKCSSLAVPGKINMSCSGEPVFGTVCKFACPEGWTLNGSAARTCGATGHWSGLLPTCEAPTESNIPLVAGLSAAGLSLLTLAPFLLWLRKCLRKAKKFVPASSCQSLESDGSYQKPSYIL

One may read the AC50 as the midpoint of the concentration-response curve, whichever way the signal moves. As for `CCCCC(O)(Cn1cncn1)c1ccc(Cl)cc1Cl` (stereo unspecified), the outcome in test [1] is “inactive”; in test [2] it was “inactive”; in [3] it was “inactive”; with CD40, CD40 (gene 958) [4], “inactive”; in test [5], “inactive”; in [6] it was “inactive”. The outcome in test [7], in test [8], in test [9], in test [11], in test [12] and in [13] was inactive. In addition, the outcome in test [14] was “inactive”; with CD40, CD40 (gene 958) [15], “inactive”; in [16], “inactive”. Also, the AC50 in [10] was 3.81 µM (active); in test [17], 22.5 µM (active).

Take `COCC(=O)N(c1c(C)cccc1C)C(C)C(=O)OC` (stereo unspecified): the outcome in test [1] was “inactive”; in test [2] it was “inactive”; in test [3] it was “inactive”; in the test with CD40, CD40 (gene 958) [4], “inactive”; in test [5], “inactive”; in [6] it was “inactive”. The outcome in [7], in test [8], in test [9], in test [10], in test [11] and in test [12] was inactive. Also, the outcome in test [13] is “inactive”; in test [14], “inactive”; in the test with CD40, CD40 (gene 958) [15] it was “inactive”; in [16], “inactive”; in test [17] it was “inactive”.

Turning to `CCCN(CC)CC1COC2(CCC(C(C)(C)C)CC2)O1` (stereo unspecified), the outcome is “inactive” in test [1]; “inactive” in test [2]; “inactive” in test [3]; “inactive” with CD40, CD40 (gene 958) [4]; “inactive” in test [5]; “inactive” in test [7]. In addition, the outcome in test [8], in test [9], in test [10], in test [11], in test [12] and in test [13] was inactive. The outcome in test [14] was “inactive”; with CD40, CD40 (gene 958) [15] it was “inactive”; in test [16] it was “inactive”. For the same compound, the results for the half-maximal activity concentration (AC50) in test [6] and in test [17] were 15.7 µM (active) and 12.9 µM (active), respectively.

Take `COP(=S)(OC)Oc1ccc([N+](=O)[O-])c(C)c1`: the outcome in [1] is “inactive”; in test [3] it was “inactive”; with CD40, CD40 (gene 958) [4] it was “inactive”; in [5] it was “inactive”; in [6], “inactive”; in test [8], “inactive”. The outcome in test [10] is “inactive”; in test [12] it was “inactive”; in test [13], “inactive”; with CD38, CD38 (gene 952), “inactive”; in test [16], “inactive”. Also, the AC50 in test [2] was 15.1 µM (active); in test [7], 10.6 µM (active); in test [9], 20 µM (active); in test [11], 20 µM (active); in test [14] it was 31.5 µM (active); with CD40, CD40 (gene 958) [15], 7.6 µM (active). Also, the AC50 in [17] was 29.6 µM (active).

On to `COc1cc(Cl)c(OC)cc1Cl`, for which the outcome was “inactive” in [1]; “inactive” in test [2]; “inactive” in [3]; “inactive” in the test with CD40, CD40 (gene 958) [4]; “inactive” in [5]; “inactive” in test [6]. In addition, the outcome in test [7], in test [8], in [9], in test [10], in [11] and in [12] was inactive. Moreover, the outcome was “inactive” in [13]; “inactive” in [14]; “inactive” with CD40, CD40 (gene 958) [15]; “inactive” in test [16]; “inactive” in test [17].

These data come from PubChem BioAssay (EPA / NIEHS).
